Shown is part of a subset that was picked to be rich in hits.
ALOX12 inh – blocks human arachidonate 12S-lipoxygenase | P18054 | purified 12hLO, xylenol orange hydroperoxide absorbance | Potency, µM (doses to about 108 µM), inactives show top-dose activity change, negative = inhibition, hits mostly inhibitors | actives 1.1% (n = 580,000); also: potency is read from the fitted curve at half-maximal effect
Target sequence (P18054 whole entry, looked up): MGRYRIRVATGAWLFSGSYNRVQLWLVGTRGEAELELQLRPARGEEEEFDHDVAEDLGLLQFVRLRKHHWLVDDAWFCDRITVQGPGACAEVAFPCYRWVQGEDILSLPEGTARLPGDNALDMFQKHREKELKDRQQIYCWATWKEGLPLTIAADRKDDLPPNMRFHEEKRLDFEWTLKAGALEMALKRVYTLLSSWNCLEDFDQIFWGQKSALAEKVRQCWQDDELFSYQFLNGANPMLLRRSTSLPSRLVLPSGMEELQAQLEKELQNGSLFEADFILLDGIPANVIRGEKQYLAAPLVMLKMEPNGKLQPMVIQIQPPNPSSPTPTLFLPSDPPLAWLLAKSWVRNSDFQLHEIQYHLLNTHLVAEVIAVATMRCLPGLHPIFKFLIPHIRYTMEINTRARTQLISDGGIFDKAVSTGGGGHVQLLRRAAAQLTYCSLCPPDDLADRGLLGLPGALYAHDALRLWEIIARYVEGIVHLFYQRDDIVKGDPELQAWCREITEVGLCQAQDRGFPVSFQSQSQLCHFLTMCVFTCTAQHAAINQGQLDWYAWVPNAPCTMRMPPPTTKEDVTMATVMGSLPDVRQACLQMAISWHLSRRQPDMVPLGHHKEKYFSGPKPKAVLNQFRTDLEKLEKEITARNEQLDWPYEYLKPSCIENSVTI
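Purified human 12hLO at 150 nM in 25 mM Hepes, 0.01% Triton X-100, pH 7.0, preincubated 15 min at room temperature with compound. Reaction started with 40 uM arachidonic acid, 30 min at room temperature. Hydroperoxide measured by Fe-xylenol orange, 573/405 nm absorbance ratio.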
IL-1B inflam inh – inhibitors of inflammasome signaling (IL-1 beta secretion). THP-1 LPS/ATP IL-1B secretion, AlphaLISA, 16 h; hits give low values. activity change, % at 57.5 µM. actives 4.7% (n = 360,000). AID 743279; in the data active = activity change below about -50%; inconclusive = mostly about -30% to -49%
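Secreted IL-1B measured by AlphaLISA bead assay after 16 h compound exposure of THP-1 cells; compounds (final up to 57.5 uM) added 1 h before LPS (250 ng/mL) and ATP (1.25 mM) stimulation; lower signal means less secretion.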
HT1080-NT tox – kills 2HG-producing HT-1080-NT fibrosarcoma cells; HT-1080-NT fibrosarcoma viability, CellTiter-Glo ATP luminescence, 48 h; Potency, µM (top dose mostly 46.1 µM), for inactives: at the highest dose activity, negative = less viability, actives largely listed as cytotoxic; actives 1.6% (n = 360,000); AID 686970;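 also: NT is the 2HG producing partner of a matched IDH1 knockdown line; potency is read from the fitted curve at half-maximal effect; 0% = DMSO-treated cells and -100% = media-only wells without cells; nearly all actives have a fitted effect of over 55% in size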
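Luminescent CellTiter-Glo readout after 48 hours of compound exposure at 37 degrees C defined viability of HT-1080-NT cells. Activity was normalized to DMSO wells and cell-free media wells; concentration-response curves were fitted and assigned curve classes.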
HT1080 IDH1KD tx – toxicity to HT-1080 IDH1 knockdown cells (counter line) | HT-1080 IDH1 knockdown viability, ATP luminescence, 48 h | actives 2% (n = 360,000) | Potency, µM (top dose mostly 46.1 µM), without a hit: top-dose activity, negative = toxicity, usual class: cytotoxic;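 also: potency is read from the fitted curve at half-maximal effect; 0% = DMSO wells and -100% = cell-free medium wells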
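Viability of IDH1-knockdown HT-1080 fibrosarcoma cells was assessed by CellTiter-Glo after 48 h at 37 °C with titrated compound; concentration-effect curves were classified by fit quality and response size.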
TDP1 cell noCPT – qHTS for Inhibitors of human tyrosyl-DNA phosphodiesterase 1 (TDP1): qHTS in cells in absence of CPT; DT40 Tdp1-/- hTDP1 cells, no CPT, ATP luminescence, 48 h; Potency, µM (series often up to 46.2 µM), for the others: at the top dose activity change, negative = growth inhibition, hits mostly inhibitors; actives 15% (n = 420,000); also: potency is read from the fitted curve at half-maximal effect; nearly all actives have a fitted effect of over 55% in size
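Camptothecin absent (DMSO only). Human TDP1-complemented DT40 knockout cells, 400 cells/well, 37 °C for minimum 48 hr; ATP measured via CellTiter-Glo, 30 min dark incubation, luminescence.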
TDP1 cell CPT – growth inhibition of DT40 Tdp1-/-;hTDP1 cells with camptothecin (screen for TDP1 inhibitors); actives 12% (n = 420,000); Potency, µM (series often up to 46.2 µM), for the others: at the highest dose activity change, negative = growth inhibition, hits mostly inhibitors; AID 686979; chicken DT40 Tdp1-/-;hTDP1 cells + 20 nM CPT, ATP luminescence, 48 h; also: potency is read from the fitted curve at half-maximal effect; nearly all actives have a fitted effect of over 55% in size
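Cell growth measured by CellTiter-Glo luminescence after a minimum 48 h, 37 C compound exposure with 20 nM CPT in Tdp1-knockout DT40 cells stably expressing hTDP1, seeded 400/well; qHTS titration format.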
* = called active by the depositor; ? = inconclusive; / = no result shown; ! = not confirmed by another sample; [ ] = remark or other dose. Unless noted, calls follow the shape of the dose curve; as a rule, active = well fitted curve in the direction sought with a large enough effect; inconclusive = small, poorly fitted or top-dose-only effect, or another doubt; inactive = no such curve, though single readings can be large; an effect the other way counts as inactive or inconclusive. Unless noted, % is scaled to controls: 0 for no effect and ±100 for the full control effect.

SMILES	ALOX12 inh	IL-1B inflam inh	HT1080-NT tox	HT1080 IDH1KD tx	TDP1 cell noCPT	TDP1 cell CPT
Cc1ccc(-c2cc(NC(=O)c3cccc(C)c3)on2)cc1	-23.4%	/	/	/	-26.2%	-21.3%
Cc1nn2c(NCCN(C)C)c3c(nc2c1-c1ccccc1)CCCC3	0.0%	-57.6*	14.6µM*	14.6µM*	1.03µM*	0.581µM*
Cc1ccc(-c2nnc(SCC(=O)NC3CCCC3)nc2-c2ccc(C)cc2)cc1	-17.8%	/	/	/	13µM*	18.4µM*
COC(=O)c1c(NC(=O)CS(=O)(=O)c2ccc(C)cc2)sc2c1CCCC2	?	/	/	/	16.4µM*	?
CCn1c2ccccc2c2cc(NC(=O)COc3ccccc3)ccc21	-14.4%	-3.4	-23.4%	-25.1%	23.1µM*	18.4µM*
CCCCCOC(=O)c1[nH]c2c(c1C)C(=O)CC(c1ccco1)C2 (stereo not drawn)	/	78.7	0.103µM*	0.0164µM*	0.164µM*	0.184µM*
Cc1ccc(-c2cnc(CCC(=O)NC(C)c3ccc4c(c3)NC(=O)CO4)o2)cc1C (stereo not drawn)	-20.7%	/	/	/	/	/
O=S(=O)(c1ccccc1)c1cc(O)ccc1O	-14.0%	0.0	-0.8%	-0.3%	7.31µM*	3.26µM*
COc1ccc(C(C(=O)NC2CCCC2)N(C(=O)c2snc(-c3ccc(F)cc3)c2N)c2ccccc2)cc1 (stereo not drawn)	0.0%	13.5	4.9%	0.2%	20.6µM*	14.6µM*
O=C(CSCc1cnn(-c2ccccc2)c1-n1cccc1)NCc1ccccc1F	-22.4%	/	/	/	?	?
CCC(O)CC(C(=O)NNc1ccccc1)C(=O)NNc1ccccc1 (stereo not drawn)	11.2µM*	0.7	2.59µM*	5.8µM*	-0.8%	23.2%
Brc1ccc2nc(C3CCCCC3)c(Cc3ccccc3)n2c1	-29.7%	48.8	-28.8%	?	?	?
Cc1cc(C)n(-c2cc(C(C)(C)C)nc3c(-c4ccc(Cl)cc4)cnn23)n1	0.0%	-2.3	?	?	?	11.2µM*
Cc1ccc(OCC(=O)c2cc(C)n(-c3ccccc3)c2C)c([N+](=O)[O-])n1	0.0%	-5.1	-0.1%	-28.0%	14.6µM*	?
Cc1cc(C)c2nc(N3CCN(C(=O)c4ccco4)CC3)sc2c1	-33.6%	-29.3	18.8%	?	-2.9%	-2.6%
CCCCOc1cccc(C(=O)NC(=S)Nc2cccc(NC(=O)c3ccccc3Cl)c2)c1	11.2µM*	25.4	-6.7%	-20.2%	?	?
O=S(=O)(NCc1ccncc1)c1ccccc1	37.4%	37.0	2.4%	-13.3%	8.2µM*	23.1µM*
COCCC(=O)Nc1ccc2c(c1)CN(C(=O)CCSC)CC2	-13.1%	0.0	8.1%	7.7%	1.7%	-4.8%
CCOc1ccc(CC(=O)N2N=C(C)CC2(O)C(F)(F)F)cc1 (stereo not drawn)	-14.8%	-8.0	8.7%	8.1%	5.8µM*	18.4µM*
CCOC(=O)c1c(C)[nH]c(C(=O)N/N=C\c2ccccc2Cl)c1C	29.2%	0.0	?	14.6µM*	16.4µM*	16.4µM*
Cc1ccc(S(=O)(=O)Nc2ccc3c(c2)CCC3)cc1	-17.6%	-19.2	-25.2%	-28.4%	16.4µM*	14.6µM*
COc1ccccc1N1CCN(C(=O)c2oc3ccccc3c2C)CC1	-3.4%	44.6	2.2%	0.2%	20.6µM*	16.4µM*
CCOc1ccc2c(c1)C(NC(C)=O)C(=O)N2CCN1CCOCC1 (stereo not drawn)	0.0%	8.3	18.1%	19.6%	14.6µM*	?
O=C(NC1CCCC1)N[C@@H]1C[C@H](CO)[C@@H](O)[C@H]1O	13.6%[176 µM]	/	/	/	/	/
CCC1CCc2sc(C(=O)NCC3CCCO3)cc2C1 (stereo not drawn)	-5.2%	-17.2	-0.9%	19.7%	18.4µM*	?
SMILES	ALOX12 inh	IL-1B inflam inh	HT1080-NT tox	HT1080 IDH1KD tx	TDP1 cell noCPT	TDP1 cell CPT
CCn1c2ccccc2c2cc(C3C(C#N)=C(N)Oc4n[nH]c(COC)c43)ccc21 (stereo not drawn)	-15.4%	?	11.2µM*	8.91µM*	25.9µM*	?
COc1ccc2c(c1)c(CC(=O)Nc1ccc(C)cc1)c(C)n2C(=O)c1ccc(Cl)cc1	-4.0%	21.6	-12.3%	-16.5%	20.6µM*	?
CCCN1C(=O)Cc2cc(C(=O)NCc3ccc(Cl)cc3)ccc21	8.0%	/	/	/	/	/
CC(C)=CC(=O)Nc1cccc(OCc2ccc(F)cc2)c1	-14.7%	/	/	/	/	/
CCOC(=O)Nc1ccc2c(c1)N(C(=O)OC)c1ccccc1CC2	0.0%	24.4	?	?	?	?
CC1CC(=O)Nc2ccccc2N1C(=O)Cn1cnc2cc(F)ccc2c1=O (stereo not drawn)	6.9%	/	/	/	/	/
Cc1cc(NCC(=O)Nc2ccc(C)c(S(=O)(=O)N3CCOCC3)c2)ccc1Br	25.7%	-4.4	-24.3%	-4.0%	18.4µM*	?
O=C(NNc1ccccc1[N+](=O)[O-])Nc1ccc(F)cc1	?	-3.2	-10.2%	-7.7%	-51.9%	?
COc1ccc(-c2cc(-c3nnc(COC(=O)C4CC4C)o3)c3ccccc3n2)cc1OC (stereo not drawn)	-14.5%	-52.5*	4.1%	10.1%	16.4µM*	20.6µM*
N[C@H](Cn1ccc(=O)n(Cc2ccccc2C(=O)O)c1=O)C(=O)O	?	/	/	/	-8.0%	-9.8%
O=C(C1CCN(c2ncnc3c2nc2n3CCCCC2)CC1)N1CCN(c2ccccc2)CC1	-9.0%	/	/	/	20.6µM*	?
Cc1ccc(/C=N/NC(=O)C2COc3ccccc3O2)s1 (stereo not drawn)	-13.6%	-11.8	?	1.84µM*	1.64µM*	1.16µM*
CC(=O)c1c(C)[nH]c(C(=O)Nc2ccc(C)c(C)c2)c1C	0.0%	-25.8	?	19.5%	-1.6%	-2.8%
